An excerpt weighted towards active compounds, which were near 1.3% of everything screened.
ugtP null kill = compounds lethal to S. aureus RN4220 ugtP deletion mutant; OD600 growth, 16 h; growth inhibition, % (test concentration not listed); 0.54% of 330,000 active; AID 1259309; in the data active means growth inhibition above about 68%
Sa RN4220 lethal = S. aureus RN4220 growth inhibition. OD600, 16 h. inhibition, % (concentration not given with the values). 0.33% of 330,000 active; in the data active means inhibition above about 85%
SARS 3CLpro inh = SARS-CoV 3CLpro protease inhibition. P0C6X7. 0.14% of 290,000 active. inhibition, % at 6 µM. recombinant SARS-CoV 3CLpro, quenched FRET peptide cleavage; in the data active means inhibition above about 12%
Mtb betalactam = beta-lactam sensitization of Mtb H37Rv; M. tuberculosis H37Rv growth with meropenem, percent inhibition; inhibition, % at 25 µM; 0.27% of 330,000 active; AID 434955; call rule not given here;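 further: growth measured after seven days incubation then overnight dye step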
MazF activator = increases E. coli MazEF RNase cleavage of RNA | activation, % at 20 µM | P0AE70 | 0.32% of 350,000 active | FAM/BHQ RNA-DNA oligo cleavage fluorescence, 5 h | AID 504720; in the data active means activation above about 50%
Target sequence (P0AE70 whole entry, looked up): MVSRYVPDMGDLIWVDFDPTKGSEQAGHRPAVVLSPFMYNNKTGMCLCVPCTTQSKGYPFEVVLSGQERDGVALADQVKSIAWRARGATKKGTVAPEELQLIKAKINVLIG
CCHF vOTU inh = CCHFV vOTU protease inhibition. Pep-AMC fluorescence. inhibition, % at 11.5 µM. 0.55% of 370,000 active; in the data active means inhibition above about 30%
A number is an active result; n = inactive; u = inconclusive; x = no result shown; + = active, no number.

SMILES | ugtP null kill | Sa RN4220 lethal | SARS 3CLpro inh | Mtb betalactam | MazF activator | CCHF vOTU inh
S=c1[nH]nc(COc2ccccc2)n1N=Cc1ccccc1Br | n | n | x | x | x | x
CCc1ccc(N(C(=O)c2csnn2)C(C(=O)NC2CCCC2)c2cccnc2)cc1 (configuration not stated) | n | n | n | n | n | n
Cc1ccc2c(Cl)c(C(=O)N/N=C/c3cccn3C)sc2c1 | x | x | n | n | 71 | n
O=C1Nc2ccccc2CCc2ccccc21 | n | n | x | n | n | n
CC(=O)c1ccc(S(=O)(=O)Nc2ccc(N3CCOCC3)cc2)cc1 | n | n | n | n | n | n
CCN(CC)c1ccc(C=NNc2nc3ccccc3[nH]2)cc1 | 99 | 97 | x | x | x | x
COc1cc(C=NNc2nncn2N)ccc1OC(C)=O | n | n | x | x | x | x
CC(C)(C)c1cnnn1-c1ccc(C(=O)CCl)cc1 | 98 | 96 | n | n | n | n
CCCC(=O)N1CCN(c2ccc(NC(=O)c3ccc([N+](=O)[O-])o3)cc2Cl)CC1 | n | n | n | x | n | n
COC(=O)C1=C(c2cccc(C#N)c2)CC2CCC1N2C(=O)N1CCOCC1 (configuration not stated) | n | n | x | x | x | x
Cc1ccc(C(=O)Nc2ccc(Cl)cc2C(=O)c2ccccc2)cc1 | 92 | n | n | u | n | n
O=c1c2ccccc2c(C=Nc2ccc(O)cc2)c(O)n1Cc1ccccc1 | n | n | n | n | + | n
Cc1ccc(OCCn2cc(/C=C(\C#N)C(=O)NCC3CCCO3)c3ccccc32)cc1 (configuration not stated) | n | n | n | n | 57 | n
COC(=O)c1sc(C(C)(C)C)cc1CSc1ccccc1 | 84 | n | n | n | n | n
Nn1cnnc1NN=Cc1ccc(-c2ccccc2[N+](=O)[O-])o1 | n | n | x | x | x | x
COC1=C(N)C(=O)c2nc(-c3nc(C(=O)O)c(C)c(-c4ccc(OC)c(OC)c4O)c3N)ccc2C1=O | x | x | n | n | n | x
COc1ccc(OC)c(C=NNC(=O)c2[nH]nc3c2CCc2ccccc2-3)c1 | n | n | x | x | x | x
CCC1Cc2cc(O)ccc2C2=C1c1ccc(O)cc1CC2CC (configuration not stated) | n | 98 | x | x | x | x
C=CC1c2c(F)cccc2N(S(=O)(=O)c2ccc(C)cc2)C(c2ccc(C(=O)OC)cc2)C1(C#N)C#N (configuration not stated) | n | n | x | x | x | x
N#C/C(C(=O)Oc1ccccc1)=C1\C=Cc2ccccc2N1 | n | n | n | n | 50 | n
CC1=C(C=NNc2ccc([N+](=O)[O-])cc2[N+](=O)[O-])C(C)(C)CCC1 | n | n | x | x | x | x
Cc1cc(C(F)(F)F)n(-c2nc(C(=O)NN)cs2)n1 | n | n | n | n | n | n
CCCN(CC(=O)Nc1cccc(S(N)(=O)=O)c1)CC(=O)Nc1ccc(F)c(F)c1F | n | n | n | n | n | n
Cc1ccc(C(=O)Nc2cccc([N+](=O)[O-])c2)cc1S(=O)(=O)Nc1cccc(C(=O)O)c1 | 94 | n | n | n | n | n
O=C1CC(=O)N(Cc2ccccc2)C(=O)N1Cc1ccccc1 | x | x | x | x | n | n
SMILES | ugtP null kill | Sa RN4220 lethal | SARS 3CLpro inh | Mtb betalactam | MazF activator | CCHF vOTU inh
CCOC(=O)C(=NNc1cccc(C(F)(F)F)c1)N1CCOCC1 | n | n | x | x | x | x
Nc1c(C(=O)Nc2ccc(S(=O)(=O)N3CCCC3)cc2)sc2nc3cc4c(cc3cc12)CCC4 | n | n | n | n | 57 | n
CCCn1c(O)c(N=Nc2ccc3ccccc3n2)c2ccccc21 | n | n | n | n | 146 | n
CCC[C@@H](CN1CCC[C@H]1CN1C(N)=NC[C@@H]1Cc1ccccc1)N1C[C@@H]([C@H](C)CC)N(CCCC2CCCC2)C1=N | x | x | x | n | n | x
COc1ccc2c(c1)c(C(=O)NN=Cc1ccc(Cl)cc1)c(C)n2C | n | n | x | x | x | x
COc1ccc(OCCNc2cc(Cl)ccc2[N+](=O)[O-])cc1 | n | n | n | n | 147 | n
COc1ccc(-c2[nH]n(-c3ccc([N+](=O)[O-])cc3)c(=O)c2C=NCc2ccc(F)cc2)cc1 | n | n | n | n | 81 | n
Cc1ccc(S(=O)(=O)N2C(c3cccc(Cl)c3)CC=C(C(=O)O)C2c2ccc(F)cc2)cc1 (configuration not stated) | n | n | x | x | x | x
O=C(Nc1ccc(N2CCOCC2)c(Cl)c1)c1ccc([N+](=O)[O-])o1 | 96 | n | n | x | n | n
O=C(Nc1nc(-c2ccccc2)c(-c2ccccc2)o1)c1ccc(F)cc1 | 96 | 99 | n | n | n | n
Cn1c(=O)c(NCCc2ccccc2)c2c3c(cccc31)C(=O)c1ccccc1-2 | n | n | n | n | 60 | n
CC1CN(C(C)CO)C(=O)c2cccc(NS(=O)(=O)c3ccccc3)c2OC1CN(C)C (configuration not stated) | n | n | x | x | x | x
Cc1ccc(C(=O)CC(=O)c2cc(Cl)ccc2O)cc1 | 99 | 100 | n | n | n | n
CCOc1ccccc1CNc1ccc(O)cc1 | n | n | n | x | n | 48
C#CCOCCOCCOCCNc1nc(N2CCN(C(=O)C(CCC(=O)O)n3cc(C(N)CCCCN)nn3)CC2)nc(N2CCN(C(=O)C(CCCCN)n3cc(C(N)C(C)CC)nn3)CC2)n1 (configuration not stated) | n | n | x | x | x | x
CCOC(=O)c1cc(CC)sc1NC(=O)C(c1ccccc1)c1ccccc1 | 89 | n | n | n | n | n
O=c1c2ccccc2nc(NN=Cc2c(O)ccc3ccccc23)n1O | n | n | x | x | x | x
CCCC(=C1c2ccccc2C(=O)N1c1ccccc1)c1ccc(OC2CCCCO2)cc1 (configuration not stated) | n | n | x | x | x | x
CC(=O)NN1C(=O)c2ccc3c4c(ccc(c24)C1=O)C(=O)N(NC(C)=O)C3=O | n | n | n | n | 69 | n
COc1cc(C(C)=NNC(=O)c2ccc(CSc3nncn3C)cc2)cc(OC)c1OC | n | n | x | x | x | x
CC(CCc1ccccc1)=NNC(=O)CCc1ccccc1 | n | n | x | x | x | x
CC[n+]1c(/C=C/C=C/N(C(C)=O)c2ccccc2)sc2ccccc21 | x | x | n | n | 154 | n
O=C(NN=Cc1ccc(OC(F)F)cc1)c1ccc(CSc2nc3ccccc3[nH]2)cc1 | n | n | x | x | x | x
COc1ccccc1OCC(=O)NN=CC=Cc1ccc([N+](=O)[O-])o1 | 100 | 101 | x | x | x | x
COc1cc(C=c2sc3n(c2=O)C(c2ccccc2)C(c2ccccc2)=NN=3)ccc1O (configuration not stated) | n | n | x | x | x | x
CC(OC(=O)c1oc2ccccc2c1CSC1CCCCC1)C(=O)NC(N)=O (configuration not stated) | 99 | n | n | u | n | n
O=C(NCc1ccco1)c1cc(-c2cccs2)nc2ccccc12 | n | n | n | n | + | n
O=C(Nc1ccccc1Cl)ON=C1c2ccccc2-c2ccccc21 | 95 | n | n | n | n | x
COc1ccc2nc(SCC(=O)Nc3ccc(S(=O)(=O)N4CCCC4)cc3)c(C#N)cc2c1 | n | n | n | n | n | n
